# According to ChEMBL document CHEMBL3988442, “University of Dundee, Small-Polar-MMV Screening Library” (2021):
# Assays:
# [1] = molecular target: T1, Methionyl-tRNA synthetase, putative (Leishmania donovani (strain BPK282A1)) (UniProt E9BF75); experiment: Leishmania donovani Methionine tRNA synthetase (LdMetRS):v7. Dose response assay; assay type: functional; parameters: conc 80 nM, time 150 minutes
# T1 sequence (whole entry): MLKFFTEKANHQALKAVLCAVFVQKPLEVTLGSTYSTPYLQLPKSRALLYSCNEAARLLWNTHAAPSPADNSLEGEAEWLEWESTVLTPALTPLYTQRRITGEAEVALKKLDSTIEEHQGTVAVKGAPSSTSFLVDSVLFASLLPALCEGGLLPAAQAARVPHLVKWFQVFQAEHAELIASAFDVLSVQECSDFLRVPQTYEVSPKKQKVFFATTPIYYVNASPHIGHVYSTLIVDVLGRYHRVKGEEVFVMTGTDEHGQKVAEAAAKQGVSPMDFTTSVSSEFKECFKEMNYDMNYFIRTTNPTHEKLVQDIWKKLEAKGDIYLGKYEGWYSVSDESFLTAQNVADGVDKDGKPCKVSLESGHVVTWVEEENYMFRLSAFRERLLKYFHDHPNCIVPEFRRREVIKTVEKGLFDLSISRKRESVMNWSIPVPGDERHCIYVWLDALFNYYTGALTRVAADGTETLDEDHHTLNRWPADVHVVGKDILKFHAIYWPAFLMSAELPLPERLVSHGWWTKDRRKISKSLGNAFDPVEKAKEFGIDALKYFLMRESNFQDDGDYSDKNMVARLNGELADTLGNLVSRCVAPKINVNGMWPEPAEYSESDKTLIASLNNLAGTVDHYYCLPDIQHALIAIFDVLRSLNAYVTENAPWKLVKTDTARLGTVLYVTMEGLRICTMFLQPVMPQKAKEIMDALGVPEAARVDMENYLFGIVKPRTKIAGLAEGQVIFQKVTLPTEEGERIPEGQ
# [2] = molecular target: AMP-activated protein kinase, AMPK (Homo sapiens) (UniProt P54646+O43741+P54619+Q9UGJ0+Q9Y478+Q13131+Q9UGI9); experiment: AMP-dependent Kinase enzyme assay. An in vitro enzyme assay that detects ADP turnover that is directly proportional to AMPK activity. This uses naive AMPK that is activated during the assay with MK-8722; assay type: functional; parameters: scale not given: direction of the effect not stated beside the values; conditions: 30 µM
structure (smiles),measurement,setting,value
CCCCOC(=O)CNc1nc(Nc2ccc(F)c(F)c2)nc2c1cnn2C,PXC50,[1]; MAX_EFFECT 18.05225653,< 4
same,PXC50,[1]; MAX_EFFECT 18.45493562,< 4
same,PXC50,[1]; MAX_EFFECT 25.28301887,< 4
NC1CCN(C2CCN(c3ccc(-c4ccco4)cc3)CC2)CC1,PXC50,[1]; MAX_EFFECT 34.50087566,< 4
same,PXC50,[1]; MAX_EFFECT 44.89795918,< 4
same,PXC50,[1]; MAX_EFFECT 51.44927536,< 4
CC1CCN(c2ccc(C(=O)N3CCCC3c3ccc[nH]3)cn2)CC1 (stereo unspecified),PXC50,"[1]; BOTTOM 1.515439463, HILLSLOPE 1.666598775, MAX_EFFECT 83.87715931, TOP 100.0",4.46
same,PXC50,"[1]; BOTTOM -1.123012713, HILLSLOPE 2.407877124, MAX_EFFECT 92.83154122, TOP 98.62534766",4.49
same,PXC50,"[1]; BOTTOM -1.142129641, HILLSLOPE 1.640897748, MAX_EFFECT 81.18022329, TOP 100.0",4.4
same,PXC50,"[1]; BOTTOM -13.95110743, HILLSLOPE 2.091757253, MAX_EFFECT 73.91304348, TOP 74.65708324",4.71
same,PXC50,"[1]; BOTTOM -19.81350398, HILLSLOPE 1.3052719, MAX_EFFECT 84.15841584, TOP 92.57854766",4.84
same,Percent Effect,[2],-6.21%
O=C(c1cc(=O)n(-c2ccccc2)[nH]1)N1CCCC(c2ccn[nH]2)C1 (stereo unspecified),PXC50,"[1]; BOTTOM 0.320076031, HILLSLOPE 1.262872317, MAX_EFFECT 68.45753899, TOP 100.0",4.26
same,PXC50,"[1]; BOTTOM -1.400745031, HILLSLOPE 1.149427593, MAX_EFFECT 63.75838926, TOP 91.13261067",4.31
same,PXC50,"[1]; BOTTOM -5.915072335, HILLSLOPE 1.793815397, MAX_EFFECT 65.97222222, TOP 99.62132459",4.18
same,Percent Effect,[2],-16.1%
